Compound activity (PubChem)
The list is not random: actives were taken first. Their share in the collection is about 6%.
D1 antagonist = Antagonist of Human D 1 Dopamine Receptor: qHTS; D(1A) dopamine receptor (Homo sapiens), P21728; HEK293 TREx D1 cells, calcium flux, dopamine EC80; stronger effect = lower value; activity change, negative = inhibition, % at 10 µM; hit rate 3.2% among 360,000; AID 504652, 2011; in the data active = activity change below about -30%; note: % is set by controls: 0 for no effect and ±100 for the full control effect
Target sequence (P21728 whole entry, looked up): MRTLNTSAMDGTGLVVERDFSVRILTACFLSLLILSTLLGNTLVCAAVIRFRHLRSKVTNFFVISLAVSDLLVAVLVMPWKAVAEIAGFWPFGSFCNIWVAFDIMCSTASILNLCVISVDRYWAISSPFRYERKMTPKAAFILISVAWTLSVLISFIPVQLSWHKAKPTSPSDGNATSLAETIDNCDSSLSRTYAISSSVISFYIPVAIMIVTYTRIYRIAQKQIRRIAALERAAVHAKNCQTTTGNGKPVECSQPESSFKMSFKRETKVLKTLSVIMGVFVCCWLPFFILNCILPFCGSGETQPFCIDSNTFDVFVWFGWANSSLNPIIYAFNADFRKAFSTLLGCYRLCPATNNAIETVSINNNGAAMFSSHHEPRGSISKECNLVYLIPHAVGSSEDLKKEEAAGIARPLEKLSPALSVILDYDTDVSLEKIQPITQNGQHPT
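Inducible Hek293 Trex D1 cells (tetracycline, overnight, 30 C). Calcium dye 30–90 min RT. Antagonist mode: EC80 dopamine added after 180 s compound read.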
D1 ag = Allosteric Agonists of the Human D1 Dopamine Receptor: qHTS. HEK293 T-REx D1 cells, calcium flux, agonist mode. activation, % at 2 µM. hit rate 1% among 360,000. AID 504660, 2011; in the data active = activation above about 30%; note: 0% is about no effect
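Inducible HEK293 T-REx D1 cells, force-coupled to calcium signalling, were plated at 4000 cells/well with tetracycline and held overnight at 30 C. After no-wash calcium dye loading, compound-evoked calcium rise over 180 s flagged agonists.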
DRD3 antagonist = qHTS of D3 Dopamine Receptor Antagonist: qHTS; max response, negative = inhibition, %; hit rate 2.5% among 360,000; D3R cells, DiscoveRx beta-arrestin luminescence, antagonist mode; stronger effect = lower value; D(3) dopamine receptor (Homo sapiens), P35462; in the data active = max response below about -50%; inconclusive = no clear call, values can overlap the other calls; note: % is set by controls: 0 for no effect and ±100 for the full control effect
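Cells plated overnight at 1500 cells/well, then exposed to library compounds with dopamine controls for 90 minutes at 37 degrees C. DiscoveRx reagent added for 30–60 minutes at room temperature; luminescence read, quantitative HTS format.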
D1 PAM = Potentiators of Human D1 Dopamine Receptor: qHTS; hit rate 0.036% among 360,000; potentiation, % at 10 µM; HEK293 TREx D1 cells, calcium flux, dopamine EC20 potentiation; AID 504651, 2011; D(1A) dopamine receptor (Homo sapiens), P21728; in the data active = potentiation above about 30%; note: 0% is about no effect
D3 ag = qHTS of D3 Dopamine Receptor Agonist: qHTS; max activation, %; D(3) dopamine receptor (Homo sapiens), P35462; D3R DiscoveRx beta-arrestin cells, luminescence, 90 min; hit rate 0.58% among 410,000; in the data active = max activation above about 30%; note: 0% is about no effect
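Cells at 1500/well, incubated overnight, then treated with pinned compounds (dopamine as control) for 90 min at 37 degrees C. DiscoveRx reagent added for 30 - 60 minutes at room temperature; luminescence read.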
* hit, by the source's call; u = inconclusive; x = no result given; ! = not confirmed by another sample.

SMILES	D1 antagonist	D1 ag	DRD3 antagonist	D1 PAM	D3 ag
COc1ccc(C2=NOC(COc3ccc([N+](=O)[O-])cc3)C2)cc1 (configuration not stated)	-32*	9	-17	-10	7
CC(C)(C)c1ccc(OCCC(=O)OCC(=O)NC(=O)NC2CCCC2)cc1	9	4	16	1	6
COc1ccc(CNC(=O)NC2CCCCC2)cc1	-5	0	-19	1	4
CSc1ccc(CNCc2ccc3c(c2)OCO3)cc1	-4	36*	-22	-4	-17
Cn1c(=O)[nH]c(=O)c2c1nc(N1CCCCCC1)n2CCSc1nc2ccccc2o1	-4	-1	-23	-3	-10
CCCCCCCCCC[N+](C)(C)CC/C=C1/c2ccccc2Sc2ccc(Cl)cc21	6	53*	-113*	-4	-2
COc1cccc(NC(=O)c2ccc3[nH]c(C)cc(=O)c3c2)c1	3	1	x	1	-14
OC1c2cc(Cl)cc(Cl)c2N=C2CCCN21 (configuration not stated)	x	x	-59*	x	-12
Cc1ccc(-c2nnn(CC(=O)N(c3ccccc3F)C(CC(C)C)C(=O)NCC3CCCO3)n2)cc1 (configuration not stated)	-38*	1	44	0	2
O=[N+]([O-])c1cnc(Sc2ccncn2)s1	4	-1	-125*	6	-27
COc1ccc(N2CCN(CC(=O)Nc3nc(C)cs3)CC2)cc1	-41*	2	-29	-1	-10
Cc1ccccc1C(=O)OCn1nnc2ccccc2c1=O	-12	1	13	-2	0
O=C(/C=C/c1ccc(Br)cc1)NC(=S)Nc1ccc(S(=O)(=O)Nc2nccs2)cc1	-15	1	-53*	4	-25
O=P(c1ccccc1)(c1ccccc1)c1ccccc1C(Br)Br	x	x	-67*	x	3
CCCC(=O)N1CCC1(C)C(=O)Nc1ccc2c(c1)OCCO2 (configuration not stated)	x	x	15	x	3
CCc1nc(-c2ccc(OC)c(OC)c2)cc2cc(OC)c(OC)cc12	0	-1	53	-7	36*
CCOC(=O)c1c(NC(=O)C(C)OC(=O)c2ccc(NC(=O)CC#N)cc2)sc2c1CCCC2 (configuration not stated)	-13	3	4	2	8
COc1ccc(C(=O)NCC(=O)NCC2COc3ccccc3O2)cc1 (configuration not stated)	-3	1	-52*	-6	0
CCOc1ccc(CN2CCN(Cc3cc4c(cc3Cl)OCO4)CC2CCO)cc1 (configuration not stated)	-5	13	-64*	-4	-40
OC(CN1CCN(c2cccc(Cl)c2)CC1)C(c1ccccc1)c1ccccc1 (configuration not stated)	-13	1	-72*	-6	-10
COc1ccc(OCCSc2nc(C)c(Cc3ccccc3)c(=O)[nH]2)cc1	-39*!	28	-5	-1	-4
CCCCN(CCCC)S(=O)(=O)c1ccc2oc(C(=O)NCc3ccccc3)c(C)c2c1	-5	27	x	-1	-3
CCCCN1CCC(CN2C(=O)C(=O)NC[C@@H]2Cc2ccccc2)CC1	x	x	-20	x	-25
CCOC(=O)c1c[nH]n(-c2ccccc2)c1=O	-15	1	3	-5	2
O=C(O)c1cccc(Nc2nc(-c3ccc([N+](=O)[O-])cc3)nc3ccccc23)c1	4	4	19	-4	27
SMILES	D1 antagonist	D1 ag	DRD3 antagonist	D1 PAM	D3 ag
Cc1noc(C)c1S(=O)(=O)Nc1ccc2c(c1)C(=O)N([C@H](C)CO)C[C@H](C)[C@@H](CN(C)C(=O)CCCN(C)C)OCCCC[C@@H](C)O2	x	x	3	x	4
Cc1ccc(C)c(OCCC(=O)OCC(=O)NC2CC2)c1	-20	3	-14	1	-1
O=C(O)CC1c2ccccc2CCN1C(=O)Nc1cc(Cl)ccc1Cl (configuration not stated)	0	-1	x	1	-13
O=C(NCc1ccc2c(c1)OCO2)c1nnc(Cc2ccc(F)cc2)o1	-56*	3	-11	-2	-4
O=C(Nc1ccc(S(=O)(=O)N2CCCCC2c2cccnc2)cc1)c1ccc(F)cc1 (configuration not stated)	-20	3	x	-1	-16
COC(=O)c1ccc(-n2c(/C=C/c3cc(OC)c(OC)c(OC)c3)nc3cc(Cl)ccc3c2=O)cc1	6	-3	x	0	-5
CCCOC(=O)N[C@@H]1C(=O)N2C(C(=O)OCCC)=C(C)CS[C@H]12	-15	-1	-53*	-3	-17
CCc1ccc(N/C(SCc2ccccc2C)=C(/C#N)C(=O)NCc2ccco2)cc1	-30*	30*	12	-4	-4
COc1cc(Cl)c(C)cc1NC(=O)Cn1c2ncccc2c(=O)n1-c1ccccc1	16	3	x	1	4
Cc1cc2c(s1)c1cnn(Cc3ccccc3C)c(=O)c1n2C	11	14	x	2	x
COc1ccc(/C=C/CN2CCC(C(=O)NC(c3ccc(F)cc3)c3ccc4ccccc4n3)CC2)cc1 (configuration not stated)	x	x	-76*	x	-13
O=C(Nc1cccc(Cl)c1)Nc1cnccn1	-45*	13	-3	-7	-1
CSc1cccc(NC(=S)N2CCCN(Cc3cccc(Cl)c3)C2)c1	9	7	u	4	-15
O=C(CNC(=S)N(Cc1ccccc1F)C1CCCCC1)NCC1CCCO1 (configuration not stated)	-46*	3	-24	-1	-3
COc1ccc(NC(=O)Cn2cnc3ccc(S(=O)(=O)N4CCC(C)CC4)cc3c2=O)cc1Cl	11	1	x	3	-15
CCOC(=O)c1c(C)[nH]c(C)c1S(=O)(=O)N1CCCC(C(=O)NCc2ccc(N(C)C)cc2)C1 (configuration not stated)	-31*	3	x	-4	7
Cc1ccc(Sc2nc(-c3ccccc3)nnc2C(F)(F)F)cc1	-2	3	-70*	2	-5
COc1cc(C)ccc1OCC(=O)NC1CCCCCC1	-30*	2	30	-2	0
COC(=O)C[C@@H]1CC[C@@H](NC(C)=O)[C@@H](CO)O1	x	x	-6	x	1
Nc1ccc(N2CCN(c3cccc(Cl)c3)CC2)cc1	-15	1	-4	-1	3
CCC(C)c1ccc(NC(=O)NCc2cccnc2)cc1 (configuration not stated)	-9	4	7	-7	2
CCc1nc2ccc(C(=O)NCCOc3ccc(OC)cc3)cn2c1N(CCC(C)C)CCN(C)C	x	x	-89*	x	-28
CC1CCN(S(=O)(=O)c2ccc3c(c2)C(=NO)c2cc(S(=O)(=O)N4CCC(C)CC4)ccc2-3)CC1	7	2	8	-2	55*
O=C(O)c1ccc(Nc2nc3ccc(Cl)cc3[nH]2)cc1	-7	2	-54*	-7	-14
CC(=O)Oc1c(C)c2c3c(c1OC(C)=O)[C@@H](C)CC[C@@H]3[C@@H](C)C[C@H]2C=C(C)C	x	-2	5	1	43*
O=C(Nc1ccc(CN2CCCCC2)cc1)Nc1ccc(Br)cc1Cl	-5	9	-79*	-6	-29
